KCNQ2 block: inhibitors of rat KCNQ2 potassium channel; O88943; CHO-K1 KCNQ2, FluxOR thallium flux, 20 min; active compounds read low; B-score at 10 µM; actives 1.1% (n = 310,000); AID 2156;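 active = fluorescence ratio B-score at most minus 3 library SDs, with starting brightness B-score within 2 library SDs, cut at about -5.5 in these data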
KCNQ2 pot: KCNQ2 (rat) channel potentiation | CHO-K1 KCNQ2, FluxOR thallium flux fluorescence; active compounds read high | B-score at 10 µM | actives 0.54% (n = 310,000);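 active = fluorescence ratio B-score at least 3 SD of library B-scores, with initial fluorescence B-score within 3 of them, cut at about 5.3 in these data; same plate scores as AID 2156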;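 also: B-score of peak minus minimum over baseline fluorescence ratio after K+ and Tl+ stimulus; positive B-score means potentiation of KCNQ2 with more thallium influx and brighter signal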
Kir21 conf inh: confirmation of mouse Kir2.1 potassium channel inhibitors; shares compounds with KCNQ2 pot; Kir2.1-expressing cells, FluxOR thallium flux fluorescence; active compounds read low; Tl flux remaining, % of negative control (active compounds read low), % at 10 µM; actives 41% (n = 2,300);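 active = Primary-screen hit whose thallium flux fell at least 3 control SD below untreated wells in both duplicates, with normal baseline fluorescence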;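 also: 0% = blank wells without stimulus and 100% = stimulated no-compound controls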
HEK293 ctr: parental HEK293 activity in Kir2.1 inhibitor counter-screen; shares compounds with KCNQ2 pot; parental HEK293 cells, FluxOR thallium flux fluorescence; 0% = unstimulated blank wells; FluxOR signal as % of negative control (100 = no effect), % at 10 µM; actives 19% (n = 2,300); AID 2105;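 active = dye signal at least 3 control SD above or below untreated wells in both duplicates, raw fluorescence within 3, either direction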;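 also: percent is based on the flux ratio of peak minus minimum fluorescence over baseline F0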
CHO-K1 ctr: counter-screen for KCNQ2 potentiators: effect in parental CHO-K1 cells; FluxOR thallium flux fluorescence; zero = vehicle mean+3SD, 100% = vehicle-minus-blank window; shares compounds with KCNQ2 pot; actives 43% (n = 1,200); activity increase over 3SD of controls, % at 10 µM;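 active = signal rise of at least 3 SD above the untreated control mean, in both duplicate wells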;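 also: counter screen of KCNQ2 potentiator hits so any rise reflects channel-independent effects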
KCNQ1 pot spec: tests whether KCNQ2 potentiators also act on human KCNQ1. actives 28% (n = 1,200). AID 2283. CHO KCNQ1 stable, FluxOR thallium flux fluorescence; beyond 3SD, as % of vehicle-control signal. activation over 3SD threshold, % at 10 µM. shares compounds with KCNQ2 pot;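 active = fluorescence ratio rise of at least 3 SD of vehicle wells above their mean, in both replicate wells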;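 also: 0% = vehicle mean plus 3 SD and 100% = vehicle minus unstimulated blank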
KCNQ2 pot confirm: confirmation of rat KCNQ2 potassium channel potentiators; CHO-KCNQ2 cells, FluxOR thallium flux fluorescence; actives 68% (n = 1,200); shares compounds with KCNQ2 pot; potentiation, less the hit threshold, % at 10 µM;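 active = fluorescence ratio rising 3 SD or more over the vehicle control mean in both replicates, plus primary screen hit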;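 also: peak minus minimum thallium fluorescence divided by baseline after K/Tl stimulus; 0% = vehicle mean plus 3 SD and 100% = vehicle minus unstimulated blank difference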
Kir2-1 sel: tests whether KCNQ2 potentiators also affect mouse Kir2.1. shares compounds with KCNQ2 pot. HEK293 Kir2.1, FluxOR thallium flux fluorescence. activity over 3SD threshold, % at 10 µM. actives 2% (n = 1,200);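 active = fluorescence ratio rise of at least 3 SD above the vehicle-control mean, seen in both replicates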;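 also: 0% = vehicle mean plus 3 SD and 100% = vehicle minus no-stimulus blank window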
KCNQ2 W236L MoA: rat KCNQ2 W236L mutant potentiation by KCNQ2 potentiators. shares compounds with KCNQ2 pot. CHO KCNQ2-W236L, automated patch clamp current. current increase over 3SD of negative controls (%), active compounds read high, % at 25 µM. actives 10% (n = 940);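 active = current increase at least 3 SD of the untreated controls above them in both duplicate recordings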
Target sequence (O88943 whole entry W236L, looked up): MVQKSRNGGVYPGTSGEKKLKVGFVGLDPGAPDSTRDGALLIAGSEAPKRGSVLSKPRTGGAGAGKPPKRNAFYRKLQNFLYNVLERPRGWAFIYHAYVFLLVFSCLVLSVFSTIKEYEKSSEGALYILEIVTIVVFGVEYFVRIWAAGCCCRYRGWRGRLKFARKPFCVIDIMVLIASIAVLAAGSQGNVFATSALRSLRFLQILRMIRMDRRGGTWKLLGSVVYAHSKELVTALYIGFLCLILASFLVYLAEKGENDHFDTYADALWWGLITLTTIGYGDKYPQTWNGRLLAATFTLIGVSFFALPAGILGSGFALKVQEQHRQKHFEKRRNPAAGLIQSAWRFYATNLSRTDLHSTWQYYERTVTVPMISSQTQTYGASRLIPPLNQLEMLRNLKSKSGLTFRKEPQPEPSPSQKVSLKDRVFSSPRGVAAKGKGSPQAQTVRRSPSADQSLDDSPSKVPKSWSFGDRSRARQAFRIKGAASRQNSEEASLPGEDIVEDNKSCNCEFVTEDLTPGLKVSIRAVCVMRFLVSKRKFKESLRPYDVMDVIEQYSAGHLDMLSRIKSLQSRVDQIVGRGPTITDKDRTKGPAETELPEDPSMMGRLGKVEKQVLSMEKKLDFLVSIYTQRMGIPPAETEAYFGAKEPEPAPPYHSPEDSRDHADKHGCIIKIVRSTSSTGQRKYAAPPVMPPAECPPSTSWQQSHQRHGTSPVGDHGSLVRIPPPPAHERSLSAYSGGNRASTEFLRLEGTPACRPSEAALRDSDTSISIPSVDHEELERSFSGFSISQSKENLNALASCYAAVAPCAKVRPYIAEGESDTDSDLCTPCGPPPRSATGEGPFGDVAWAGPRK
* = called active by the depositor; i = inactive; . = no result shown; ! = not active in a repeat. Rows were chosen to be rich in hits. Some 1.6% of all compounds tested hit in one or more screens of this group.

SMILES	KCNQ2 block	KCNQ2 pot	Kir21 conf inh	HEK293 ctr	others
COC(=O)c1cn(NC(=O)c2cc(OC)cc(OC)c2)c(=O)c2ccccc12	i	0.43	.	.
CCN(CC)C(=O)Cn1cc(C(=O)C(=O)NCCc2c[nH]c3ccccc23)c2ccccc21	i	0.24	.	.
COc1cc(C(=O)OCC(=O)N2CCC(Cc3ccccc3)CC2)cc(OC)c1OC	i	5.6*	i	67%*	CHO-K1 ctr=-8;KCNQ1 pot spec=-14;KCNQ2 pot confirm=35*;Kir2-1 sel=-50;KCNQ2 W236L MoA=i
Cc1cc(C)n(C(=O)c2cccc(S(=O)(=O)N3CCOCC3)c2)n1	i	.	.	.
CC(C)=CCCC(C)NC(=O)NC1CCCCC1 (centres undefined)	i	6.7*	i	76%*	CHO-K1 ctr=20*;KCNQ1 pot spec=48*;KCNQ2 pot confirm=12*;Kir2-1 sel=-43;KCNQ2 W236L MoA=i
CCOC(=O)C1CCN(C(=O)Cn2nc(C)n3nc(-c4ccc(CC)cc4)cc3c2=O)CC1	i	.	.	.
O=[N+]([O-])c1ccc(S(=O)(=O)c2ccccc2)nc1	-5.9*	-5.9	i	70%*
CN1CCN(c2nc(-c3ccccc3)c3cc(Cl)ccc3n2)CC1	i	.	60%*	i
COc1ccc(CCN=C(N)C(C)c2ccccc2)cc1OC (centres undefined)	i	0.65	.	.
COc1ccc(CCC(C)NCCc2ccc(Cl)cc2Cl)cc1 (centres undefined)	i	.	16%*	i
COc1cccc(-c2cc(C(=O)N3CCN(c4ncccn4)CC3)c3ccccc3n2)c1	i	.	.	.
COc1ccc2nc3oc(C(=O)N4CCN(c5cccc(C(F)(F)F)c5)CC4)cc3cc2c1	i	.	.	.
COc1ccccc1N1CCN(S(=O)(=O)c2c(C)[nH]c(=O)[nH]c2=O)CC1	i	0.75	.	.
c1ccc2c(c1)Sc1ccccc1-n1cnnc1-2	i	.	.	.
CCN(CC)CCCn1c(=S)[nH]c2ncccc2c1=O	i	1.4	.	.
CC(OC(=O)/C=C/c1ccccc1)C(=O)Nc1cccc(C#N)c1 (centres undefined)	i	.	.	.
COc1ccc(C(C)NC(=O)CC23CC4CC(CC(C4)C2)C3)cc1 (centres undefined)	i	5.7*	i	i	CHO-K1 ctr=-11;KCNQ1 pot spec=-10;KCNQ2 pot confirm=-3;Kir2-1 sel=-52;KCNQ2 W236L MoA=i
O=S(=O)(NCC1CCN(Cc2ccccc2)CC1)c1ccccc1C(F)(F)F	i	1.9	.	.
Cc1ccc(-n2nc(C)c3onc(C)c3c2=O)cc1	i	.	.	.
O=C(NC(=S)Nc1ccc(N2CCCCC2)c(Cl)c1)c1cccs1	i	6.6*	i	i	CHO-K1 ctr=9.4*;KCNQ1 pot spec=11*;KCNQ2 pot confirm=1.0*;Kir2-1 sel=-26;KCNQ2 W236L MoA=i
N#Cc1c(C(F)(F)F)cc(-c2ccccc2)nc1SCc1nc(N)nc(N2CCOCC2)n1	i	10*	i	i	CHO-K1 ctr=-19;KCNQ1 pot spec=-22;KCNQ2 pot confirm=17*;Kir2-1 sel=-17;KCNQ2 W236L MoA=i
COc1cc(/C=C/C(=O)OCC(=O)NC(=O)NC(C)C)ccc1O	i	2.5	.	.
CC1=C(C(=O)OCCc2ccccc2)C(c2ccsc2)NC(=O)N1C (centres undefined)	i	.	.	.
Cc1cccc(Nc2c3c(nc4ccccc24)CCC3)c1	i	.	31%*	i
Cc1cc(C)n(-c2ccc(C(=O)NCc3ccc(F)cc3)cc2)n1	i	1.1	22%*	i
SMILES	KCNQ2 block	KCNQ2 pot	Kir21 conf inh	HEK293 ctr	others
O=C(NC(=S)NCCO)c1sc2ccccc2c1Cl	i	.	.	.
O=S(=O)(NCc1csc(-c2cccs2)n1)c1cccc(C(F)(F)F)c1	i	0.03	42%*	i
CCOc1ccc(S(=O)(=O)NCCC(=O)NCC(c2ccc(F)cc2)N2CCOCC2)cc1 (centres undefined)	i	1.4	.	.
C=CCn1c(SCc2cccc3ccccc23)nnc1-c1cccnc1	i	.	45%*	i
CC1CN(c2ccc([N+](=O)[O-])c(NCCOc3ccc(Cl)cc3)c2)CC(C)N1 (centres undefined)	-7*	-7	67%*	i
O=C(c1ccccn1)N(Cc1ccco1)C1(C(=O)NC2CCCC2)CCCCC1	i	.	.	.
CN(C(=O)c1cc2c(s1)-c1ccccc1S(=O)(=O)C2)c1ccccc1	i	.	.	.
CCCC[C@@H]1C[C@H]1[C@@H](NC(=O)c1ccco1)c1ccc(Cl)cc1	i	.	.	.
COc1cc(CC(=O)Nc2sc3c(c2C(N)=O)CCCC3)cc(OC)c1OC	i	.	.	.
CCC(=O)N(Cc1cc(=O)[nH]c2ccccc12)c1ccc(OC)cc1	i	.	.	.
COc1cccc(/C=N/n2c(SC)nnc2-c2ccccc2)c1O	i	5.3*	i	i	CHO-K1 ctr=-24;KCNQ1 pot spec=-4;KCNQ2 pot confirm=-13;Kir2-1 sel=-29
CS(=O)(=O)Nc1cccc(S(=O)(=O)N2CCN(C(=O)c3ccccc3)CC2)c1	i	0.75	.	.
CN(C)C(CNC(=O)c1ccc(NS(=O)(=O)c2ccc3[nH]c(=O)[nH]c3c2)cc1)c1ccccc1 (centres undefined)	i	.	.	.
CC1=C(C(=O)OCc2ccccc2)C(c2cccc(F)c2)NC(=O)N1 (centres undefined)	i	0.13	.	.
CCOc1cc(CNCCO)cc(Br)c1OCc1ccccc1Cl	-7.4*	-7.4	i	i
CN(C)CCCN1c2ccccc2Sc2ccc(Cl)cc21	i	0.4	28%*	i
O=S(=O)(Nc1nc(-c2sccc2Cl)cs1)c1cc(Cl)ccc1Cl	i	19*	i	339%*	CHO-K1 ctr=17*;KCNQ1 pot spec=-21;KCNQ2 pot confirm=149*;Kir2-1 sel=-25;KCNQ2 W236L MoA=i
CC1=NN(C(=O)c2c(Br)cnn2C)C(O)(C(F)(F)F)C1 (centres undefined)	i	14*	i	i	CHO-K1 ctr=-17;KCNQ1 pot spec=-6;KCNQ2 pot confirm=-13;Kir2-1 sel=-32
C=CCSc1nc(N)c(C#N)c(-c2ccc(C)cc2)c1C#N	i	.	.	.
COc1ccccc1NCC(O)Cn1c2ccccc2c2ccccc21 (centres undefined)	i	0.4	.	.
CN(Cc1ccccc1)C(=S)NC(=O)c1cccs1	i	2.2	.	.
Cc1c(Cl)cccc1-n1c(SCC(=O)NCc2cccs2)nnc1-c1ccncc1	i	0.01	.	.
Cc1ccc(S(=O)(=O)NCC2COc3ccccc3O2)cc1 (centres undefined)	i	.	.	.
O=C(N=Nc1c(O)[nH]c2ccccc12)c1ccco1	i	3.2	.	.
COc1ccc(CNCC(O)(c2ccccc2)c2ccccc2)cc1	i	.	56%*	i
O=C(CSc1nnc(-c2ccncc2)n1Cc1ccco1)OC1CCCCC1	i	.	.	.

Compound activity from PubChem.
